HP1b binding inh: HTS for Inhibitors of HP1-beta Chromodomain Interactions with Methylated Histone Tails; Chromobox protein homolog 1 (Homo sapiens), P83916; Potency, µM (series often up to 114 µM), for the others: at the top dose activity change, negative = inhibition, actives largely listed as inhibitors; AlphaScreen HP1-beta / biotin-H3K9me3 peptide binding; AID 540317, 2011; actives 0.56% (n = 390,000); note: nearly all actives have a fitted effect of over 70% in size
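HP1-beta protein (50 nM final) preincubated 30 min at room temperature with biotinylated H3(1-18)K9me3 peptide (50 nM) in PBS pH 7.4, 0.01% Tween-20, then compound added for 30 min. AlphaScreen streptavidin donor/nickel chelate acceptor beads (10 ug/mL final), 30 min dark, luminescence read.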
G9a block: qHTS Assay for Inhibitors of Histone Lysine Methyltransferase G9a; Histone-lysine N-methyltransferase EHMT2 (Homo sapiens), Q96KQ7; G9a H3K9 monomethylation, AlphaScreen, 2 h; Potency, µM (series often up to 102 µM), inactives show top-dose activity, negative = inhibition, most hits filed as inhibitors; actives 8.8% (n = 350,000); note: % is set by controls: 0 for no effect and ±100 for the full control effect; nearly all actives have a fitted effect of over 75% in size
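Signal arises when biotinylated H3K9 peptide, once monomethylated, bridges streptavidin donor and antibody-captured acceptor beads. Enzyme at 20 nM was preincubated 15 min with test compounds; peptide 500 nM and SAM 20 uM then reacted for 2 h.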
Sfp PPTase inh: qHTS Assay for Inhibitors of Bacillus subtilis Sfp phosphopantetheinyl transferase (PPTase) | 4'-phosphopantetheinyl transferase ffp (Bacillus subtilis), Q9F4F7 | Biochemical Sfp PPTase activity, qHTS | Potency, µM, for inactives: largest response in the series, negative = inhibition, usual class: inhibitors | actives 3.5% (n = 310,000);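 note: the enzyme is Sfp with the accession as filed and its product quenches rhodamine fluorescence; 0% = enzyme reaction without inhibitor and -100% = no enzyme wells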
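With Hepes-Na pH 7.6 buffer containing 10 mM MgCl2, Sfp (15 nM) modified BHQ-2-YbbR (12.5 uM) using rhodamine-CoA (5 uM). Two reads 30 minutes apart at 525/598 nm yielded each well's rate.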
12-LOX inh: Primary qHTS assay for inhibitors of human arachidonate 12S-lipoxygenase (ALOX12): Round 2 | Polyunsaturated fatty acid lipoxygenase ALOX12 (Homo sapiens), P18054 | purified 12hLO, xylenol orange hydroperoxide absorbance | Potency, µM (highest dose often 108 µM), without a hit: at the highest dose activity change, negative = inhibition, hits mostly inhibitors | actives 1.1% (n = 580,000); note: % is set by controls: 0 for no effect and ±100 for the full control effect
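Purified human 12hLO (150 nM final) in 25 mM Hepes, 0.01% Triton X-100, pH 7.0 was preincubated 15 min at room temperature with compound. Then 40 uM arachidonic acid was added, 30 min. Hydroperoxide was read by Fe-XO absorbance ratio 573/405 nm.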
JMJD2A Tudor: qHTS Assay for Inhibitors of JMJD2A-Tudor Domain; Potency, µM (doses to about 114 µM), for inactives: top-dose activity change, negative = inhibition, usual class: inhibitors; actives 4.4% (n = 390,000); Lysine-specific demethylase 4A (Homo sapiens), O75164; AlphaScreen JMJD2A-Tudor / H3K4me3 peptide binding; note: % is set by controls: 0 for no effect and ±100 for the full control effect; nearly all actives have a fitted effect of over 50% in size
Target sequence (O75164 whole entry, looked up, the tested form may be a part): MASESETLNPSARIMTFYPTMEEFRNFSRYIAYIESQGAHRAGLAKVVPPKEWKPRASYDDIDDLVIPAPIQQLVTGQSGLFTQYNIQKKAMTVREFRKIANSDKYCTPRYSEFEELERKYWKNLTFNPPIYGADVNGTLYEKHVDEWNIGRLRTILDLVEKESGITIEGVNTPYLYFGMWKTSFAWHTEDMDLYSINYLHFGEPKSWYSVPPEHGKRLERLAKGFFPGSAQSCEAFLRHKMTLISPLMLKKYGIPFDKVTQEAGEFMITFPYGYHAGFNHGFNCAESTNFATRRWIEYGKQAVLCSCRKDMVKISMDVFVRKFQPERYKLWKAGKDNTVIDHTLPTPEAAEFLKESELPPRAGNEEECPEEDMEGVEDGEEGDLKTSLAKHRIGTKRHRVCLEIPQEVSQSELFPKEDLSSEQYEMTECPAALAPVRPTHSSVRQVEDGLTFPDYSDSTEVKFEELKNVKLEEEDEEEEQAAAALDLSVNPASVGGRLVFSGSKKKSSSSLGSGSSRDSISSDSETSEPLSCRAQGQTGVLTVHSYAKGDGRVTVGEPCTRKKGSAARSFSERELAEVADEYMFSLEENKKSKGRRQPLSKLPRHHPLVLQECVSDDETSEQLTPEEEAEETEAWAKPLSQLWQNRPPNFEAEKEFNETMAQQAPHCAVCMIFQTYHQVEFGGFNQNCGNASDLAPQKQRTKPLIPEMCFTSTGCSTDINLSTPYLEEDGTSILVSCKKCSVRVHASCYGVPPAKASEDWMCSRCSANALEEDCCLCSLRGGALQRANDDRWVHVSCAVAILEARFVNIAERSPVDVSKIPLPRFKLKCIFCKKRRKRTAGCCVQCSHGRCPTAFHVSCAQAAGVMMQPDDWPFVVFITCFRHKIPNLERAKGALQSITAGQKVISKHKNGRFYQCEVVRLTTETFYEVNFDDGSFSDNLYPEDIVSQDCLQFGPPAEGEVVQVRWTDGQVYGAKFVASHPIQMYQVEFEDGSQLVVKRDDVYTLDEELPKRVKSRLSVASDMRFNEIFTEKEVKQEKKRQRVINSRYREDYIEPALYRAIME
BAZ2B block: qHTS Assay for Inhibitors of BAZ2B; Bromodomain adjacent to zinc finger domain protein 2B (Homo sapiens), Q9UIF8; AlphaScreen BAZ2B-H3K14Ac peptide displacement; Potency, µM (doses to about 114 µM), without a hit: at the top dose activity change, negative = inhibition, hits mostly inhibitors; actives 4.4% (n = 360,000); AID 504333, 2011; note: % is set by controls: 0 for no effect and ±100 for the full control effect; nearly all actives have a fitted effect of over 60% in size
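BAZ2B (50 nM) with biotin-H3(5-23)K14Ac peptide (50 nM) in PBS pH 7.4, 0.01% Tween-20, preformed 30 min, then compound 30 min at room temperature; top concentration 110uM. AlphaScreen streptavidin donor/nickel chelate acceptor beads (10 ug/mL final), 20 min dark, signal read.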
Starred values were filed as active, the others as inactive; ? = inconclusive; / = not tested or not shown; [ ] = dose if it differs, or a comment. Most compounds without a hit are left out; they make up all but 8.7% or so of the library. Calls come from the whole dose curve; as a rule, active = well fitted curve in the direction sought with a large enough effect; inconclusive = small, poorly fitted or top-dose-only effect, or another doubt; inactive = no such curve, though single readings can be large; an effect the other way counts as inactive or inconclusive. Potency is the fitted concentration of half-maximal effect.

SMILES	HP1b binding inh	G9a block	Sfp PPTase inh	12-LOX inh	JMJD2A Tudor	BAZ2B block
Cn1c(=O)n(CC(=O)NCc2nnc3n2CCCCC3)c2ccccc21	/	/	/	5%	/	/
CCn1cc(C(=O)OCC(=O)Nc2c(C)cccc2C)c(=O)c2ccc(C)nc21	29%	45µM*	8%	?	-11%	-8%
COc1ccc(/C=C/C(=O)Oc2ccc(C)c(C)c2)cc1OC	32%	49%	8.9µM*	-11%	26%	/
O=C(N/N=C/c1ccc(-c2ccccc2[N+](=O)[O-])o1)c1cncc(Br)c1	?	32µM*	?	-1%	?	-37%
CN1CCN(C(=O)c2ccc3c(c2)N(Cc2ccc(Cl)cc2)C(=O)c2ccccc2S3=O)CC1 (stereo not drawn)	99%	79µM*	-1%	67%	-11%	11%
Cn1nccc1C(=O)N1CCCC(N2CCN(c3cccc(C(F)(F)F)c3)CC2)C1 (stereo not drawn)	/	?	19%	0%	/	-13%
O=C(Nc1nnc(-c2ccco2)s1)C1CCCCC1	58%	14%[59 µM]	50µM*	94%	-28%	50µM*
Cc1ccc2nc(C(C)(C)C)c(Cc3ccsc3)n2c1	/	/	/	6.3µM*	/	/
Cc1cc(OCC(O)CN2CCc3ccccc3C2)cc(C(C)C)c1 (stereo not drawn)	41%	-7%[2.33 µM]	-10%	?	0%	4%
O=C(O)C1CC=CCC1C(=O)N1CCc2ccccc21 (stereo not drawn)	-16%	13µM*	-1%	?	?	?
Cc1ccc2nc3c(cc(C(=O)NCc4cccnc4)c(=N)n3C(C)C)c(=O)n2c1	/	40µM*	14%	/	/	1%
Fc1ccc(OCCCn2ccnc2)cc1	?	40µM*	-6%	?	45µM*	?
COC(=O)c1c(N2C(=O)Nc3ccccc3N2O)sc2c1CCCC2	-1%	-9%[59 µM]	5%	-6%	-9%	-1%
CCN1C(=O)/C(=c2\o/c(=C3\C=Cc4ccccc4N3CC)c(=O)n2CC)SC1=S	-34%	?	8%	0%	?	/
COc1ccc(CCN[C@H]2CS(=O)(=O)C[C@@H]2S(=O)(=O)c2ccc(C)cc2)cc1OC	/	/	/	11%	/	/
O=C(Nc1cccc(S(=O)(=O)N2CCOCC2)c1)c1ccc2ccccc2n1	16%	-14%[12.7 µM]	6%	-2%	-15%	-33%
C=CCn1c(SCC(=O)Nc2cc(C)on2)nnc1-c1ccccc1OC	30%	/	/	34%	-15%	/
Cc1ccc(C)c(C(=O)Nc2cccc(-c3nnc4n3CCCC4)c2)c1	/	/	/	22%	/	/
CN1Cc2c(N3CCOCC3)nc(SCCC#N)c(C#N)c2CC1(C)C	5%	5%[12.7 µM]	7%	23%	-18%	-4%
O[C@@H]1C[C@@H](c2nc(-c3cccnc3)no2)N(Cc2cc3ccccc3o2)C1	/	/	/	27%[176 µM]	/	/
COC(=O)c1ccccc1NC(=O)COC(=O)CSc1nnc(N)s1	25%	28µM*	-1%	16%	-23%	-4%
CCCSc1ccc(C(=O)CCN(C)C)cc1	/	/	/	32µM*	/	/
O=C(NCC1CN(Cc2cccnc2)CC12CN(c1ccccc1)C2)C1CC1 (stereo not drawn)	/	/	/	1%[176 µM]	/	/
c1cc2c(cc1CNc1ccc(N3CCOCC3)cc1)OCO2	?	/	/	?	50µM*	/
CCOC(=O)COc1ccc2c(=O)c(Oc3ccc(OC)cc3)c(C)oc2c1	/	/	/	8%	/	/

Screening results as filed in PubChem BioAssay.
